From PubChem BioAssay
L3MBTL1 inh: blocks human L3MBTL1; AlphaScreen L3MBTL1–H3K9me1 peptide binding; hit rate 0.66% among 230,000; Potency, µM (highest dose often 57.1 µM), most hits filed as inhibitors; AID 485360; further: nearly all actives have a fitted effect of over 60% in size
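Read-out is AlphaScreen signal from streptavidin donor and nickel chelate acceptor beads (10 ug/mL final each) bridging L3MBTL1 (50 nM) and biotinylated K9-monomethylated H3(1-15) peptide (75 nM), after 30 min compound exposure at room temperature.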
G9a block: G9a (human) methyltransferase inhibition; G9a H3K9 monomethylation, AlphaScreen, 2 h; hit rate 8.8% among 350,000; Potency, µM (series often up to 102 µM), most hits filed as inhibitors; AID 504332; further: nearly all actives have a fitted effect of over 75% in size
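G9a (20 nM) preincubated 15 min RT with compounds, then 500 nM biotinylated H3K9 peptide and 20 uM SAM added; 2 h RT reaction. Monomethyl-H3K9 product detected by AlphaScreen with anti-H3K9me1 antibody, streptavidin donor and anti-rabbit IgG acceptor beads.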
HP1b binding inh: HP1-beta chromodomain-methylated histone interaction inhibition | P83916 | AlphaScreen HP1-beta / biotin-H3K9me3 peptide binding | Potency, µM (doses to about 114 µM), hits mostly inhibitors | hit rate 0.56% among 390,000; further: nearly all actives have a fitted effect of over 70% in size
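Compound inhibition of the preformed complex between 50 nM HP1-beta and 50 nM biotinylated H3K9me3 peptide was read by AlphaScreen. Buffer was PBS pH 7.4 with 0.01% Tween-20. Incubations ran 30 min at room temperature, with 10 ug/mL donor/acceptor beads.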
BAZ2B block: inhibitors of human BAZ2B bromodomain | AID 504333 | Potency, µM (highest dose often 114 µM), usual class: inhibitors | hit rate 4.4% among 360,000 | Q9UIF8 | AlphaScreen BAZ2B-H3K14Ac peptide displacement; further: nearly all actives have a fitted effect of over 60% in size
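In this displacement format the biotinylated H3(5-23) peptide acetylated at Lys14 serves as ligand at 50 nM, with BAZ2B at 50 nM in PBS pH 7.4 containing 0.01% Tween-20. Donor and acceptor beads are 10 ug/mL final.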
JMJD2A Tudor: inhibitors of human JMJD2A Tudor domain. O75164. AlphaScreen JMJD2A-Tudor / H3K4me3 peptide binding. Potency, µM (highest dose often 114 µM), actives largely listed as inhibitors. hit rate 4.4% among 390,000; further: nearly all actives have a fitted effect of over 50% in size
Numbers stand for hits; 0 = inactive; ? = inconclusive; - = not tested or not shown; ! = a repeat was not active; [ ] = another dose, or the depositor's remark. Rows were chosen to be rich in hits. Some 11% of all compounds tested hit in one or more screens of this group. The call rests on the fitted dose curve; in most records, active means well fitted inhibition curve with a large enough effect; inconclusive means small, poorly fitted or top-dose-only effect; inactive means no such curve, though single readings can be large or run the other way.

SMILES	L3MBTL1 inh	G9a block	HP1b binding inh	BAZ2B block	JMJD2A Tudor
CN(Cc1ccccc1)S(=O)(=O)c1ccc(NC(=S)NC(=O)C(C)(C)C)cc1	0	3.16µM	0	0	0
Cc1ccc(CCNC(=O)c2c(C)oc3ncn(CC(C)C)c(=O)c23)cc1	-	0	0	0	0
O=C(NC1CCN(C(=S)NCc2ccco2)CC1)C1CCCCC1	0	?	0	0	0
COC(=O)c1sccc1S(=O)(=O)N(CC(=O)Nc1c(C)cccc1C)c1ccc(C)c(C)c1	-	0	0	0	0
NS(=O)(=O)c1ccc(NC(=S)NCc2cccs2)cc1	0	35.5µM	0	0	0[11.4 µM]
COc1ccccc1C(=O)NNC(=O)C(=O)NCc1ccccc1	0	28.2µM	0	0	?
CC(=O)c1sc(NCc2ccc(C)cc2)nc1C	-	56µM	0	0	0
Cc1ccc(S(=O)(=O)Nc2ccc(-c3cn4ccc(C)cc4n3)cc2)cc1	0	45µM	0	0	?
CCN1/C(=C/c2cc[n+](CCCS(=O)(=O)[O-])c3ccccc23)Sc2ccccc21	0	25µM	0	?	0
CC(C)NCc1cc(Br)ccc1OCc1ccccc1	0	0	0	0	0
COc1ccc(CCCc2nnc(SCC(=O)Nc3ccc(F)cc3)o2)cc1C	-	?	0	0	0
Cc1nc(NCCc2ccccc2)sc1C(=O)O	-	0	0	0	0
Cc1ccc(S(=O)(=O)c2c(CO)c(-c3ccccc3)nn2C)cc1	-	0	0	0	0
CCSc1nnc(NC(=O)c2cccnc2)s1	-	0[12.7 µM]	0	0	0
CCOC(=O)C1=C(O)/C(=C\c2ccc(CNS(=O)(=O)c3ccc(Br)cc3)o2)N=C1C	0	?	0	0	56µM
NC(=O)CC(NC(=O)c1ccc(Br)cc1)c1ccc(N2CCCCCC2)c([N+](=O)[O-])c1 (stereo not drawn)	0	45µM	0	?	?
CCc1cccc(NC(=O)Cn2cc(C(=O)c3ccncc3)c(=O)c3cc(C)c(C)cc32)c1	-	0	0	0	?
Cc1cccc(C(=O)N/C(=C/c2ccco2)C(=O)N2CCCCCC2)c1	-	40µM	0	0	0
Cc1ccccc1NC(=O)c1ccc(S(=O)(=O)N2CCCC2)cc1	-	0	0	0	0
COCCCn1c(=O)c2sccc2n(Cc2cc(C(=O)OC)ccc2OC)c1=O	0	-	0	0	0
Cc1cccc(N=C2NC(=O)/C(=C/c3cccn3C)S2)c1C	0	?	0	32µM	?
O=C(COC(=O)c1ccc(S(=O)(=O)N2CCOCC2)cc1)Nc1ccccc1OC(F)F	0	-	0	-	0
CN(Cc1ccccc1)S(=O)(=O)c1ccc(NC(=S)NC(=O)C2CCCCC2)cc1	0	0	0	0	0
NC(=O)C1CCN(c2ncnc3c2c(-c2ccccc2)cn3-c2ccccc2)CC1	-	50µM	0	?	?
Cc1ccc(-c2nc(N3CCN(S(=O)(=O)c4ccc(F)cc4)CC3)c3ccc(Cl)cc3n2)cc1	-	-	0	-	0
SMILES	L3MBTL1 inh	G9a block	HP1b binding inh	BAZ2B block	JMJD2A Tudor
N#Cc1nc(Nc2cc(Cl)cc(Cl)c2)nc(NC2CCCC2)n1	-	-	-	-	0
COC(=O)c1c(NC(=O)Cc2cccs2)sc2c1CCCC2	?	0	0	79µM	?
Cn1c(=O)c2c(nc3n2CC(O)CN3c2ccc(O)cc2)n(C)c1=O (stereo not drawn)	0	79.4µM	0	0	0
NC(=O)C1CCN(Cc2ccc(OCc3ccccc3)cc2)CC1	0	10µM	?	56µM	3.5µM
CCOc1ccccc1CNS(=O)(=O)c1ccc2[nH]c(=O)ccc2c1	-	0	0	0	0
Cc1ccc(-c2nc3ncccn3c2NC2CCCC2)o1	-	?	0	0	0
CCCCNc1ncnc2oc(-c3ccco3)c(-c3ccco3)c12	-	-	?	-	50.1µM
COc1ccc2[nH]c(=O)c(CN(c3ccccc3OC)S(=O)(=O)c3ccccc3)cc2c1	0	56µM	0	0	0
